Records with an inconclusive call do not appear. Where a call stands in place of a potency, no number is given. Active and inactive are the calls of the source. Calls follow the shape of the dose curve; as a rule, active = well fitted curve in the direction sought with a large enough effect; inconclusive = small, poorly fitted or top-dose-only effect, or another doubt; inactive = no such curve, though single readings can be large; an effect the other way counts as inactive or inconclusive.
Key:
[1] = target: Aldehyde dehydrogenase, mitochondrial (Homo sapiens) (UniProt P05091); test: qHTS for Inhibitors of the Aldehyde Dehydrogenase Family (ALDH2) Primary screen (AID 2061308); also: nearly all actives have a fitted effect of over 55% in size; also: potency is read from the fitted curve at half-maximal effect
[2] = target: Retinal dehydrogenase 2 (Homo sapiens) (UniProt O94788); test: qHTS for Inhibitors of the Aldehyde Dehydrogenase Family (ALDH1A2) Confirmation screens (AID 2061314); also: potency is read from the fitted curve at half-maximal effect; nearly all actives have a fitted effect of over 65% in size
[3] = target: Retinaldehyde dehydrogenase 3 (Homo sapiens) (UniProt P47895); test: qHTS for Inhibitors of the Aldehyde Dehydrogenase Family (ALDH1A3) Primary screen (AID 2061315)
[4] = target: Retinaldehyde dehydrogenase 3 (Homo sapiens) (UniProt P47895); test: qHTS for Inhibitors of the Aldehyde Dehydrogenase Family (ALDH1A3) Validation screen (AID 2061312); also: nearly all actives have a fitted effect of over 45% in size
[5] = BET inhibitor-based combinations targeting novel dependencies in MECOM-rearranged (r) AML: HNT-34 cell line (AID 2202234); also: potency is read from the fitted curve at half-maximal effect; nearly all actives have a fitted effect of over 35% in size
Outline: (§1)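 Activity is given as area under the curve and as Z-AUC, mean-centred within each cell line. It comes from 11-point dose curves normalized to DMSO and empty wells. CellTiter-Glo luminescence was read after 48 hr drug exposure of 500 cells/well.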

[6] = BET inhibitor-based combinations targeting novel dependencies in MECOM-rearranged (r) AML: UCSD-AML1 cell line (AID 2202235); also: potency is read from the fitted curve at half-maximal effect; nearly all actives have a fitted effect of over 40% in size
Outline: as §1

[7] = BET inhibitor-based combinations targeting novel dependencies in MECOM-rearranged (r) AML: AML-191 cell line (AID 2202236; also: potency is read from the fitted curve at half-maximal effect; nearly all actives have a fitted effect of over 35% in size)
Outline: (§2)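 Cells were plated at 500 per well and exposed to an 11-point dose series of each drug for 48 hr. Viability was measured by CellTiter-Glo luminescence, normalized to DMSO and empty-well controls, and summarized as AUC and per-cell-line Z-AUC.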

[8] = BET inhibitor-based combinations targeting novel dependencies in MECOM-rearranged (r) AML: AML-194 cell line (AID 2202237; also: potency is read from the fitted curve at half-maximal effect; nearly all actives have a fitted effect of over 40% in size)
Outline: as §2

[9] = BET inhibitor-based combinations targeting novel dependencies in MECOM-rearranged (r) AML: OCI-AML3 cell line (AID 2202232); conditions: Potency: OCI-AML3 viability; also: potency is read from the fitted curve at half-maximal effect; nearly all actives have a fitted effect of over 35% in size
Outline: as §2

[10] = BET inhibitor-based combinations targeting novel dependencies in MECOM-rearranged (r) AML: MV-4-11 cell line (AID 2202233); also: potency is read from the fitted curve at half-maximal effect; nearly all actives have a fitted effect of over 45% in size
Outline: as §1

Q: What does the source list for `Cc1ccc(-c2ccc(=O)n(CC(=O)N(C)C(C)c3ccco3)c2)cc1` (stereo not drawn)?
A: Potency [1]: inactive; Potency [2]: 2.01 µM (active); Potency [3]: inactive

Q: For `NC(=O)C1CCN(c2nc(-c3ccc(N4CCCCC4)nc3)cs2)CC1`, which Potency [1] is on record?
A: inactive

Q: And the Potency [2]?
A: 12.7 µM (active)

Q: And the Potency [3]?
A: inactive

Q: For `O=C(c1ccc(F)c(F)c1Nc1ccc(I)cc1F)N1CC(O)([C@@H]2CCCCN2)C1`, which Potency [1] is on record?
A: inactive

Q: What about the Potency [4] of the same molecule?
A: inactive

Q: And the Potency [3]?
A: inactive

Q: What about the Potency [5] of the same molecule?
A: 0.742 µM (active)

Q: And the Potency [6]?
A: 0.296 µM (active)

Q: What about the Potency [7] of the same molecule?
A: 8.33 µM (active)

Q: And the Potency [8]?
A: 7.42 µM (active)

Q: Which Potency [1] does the source give for `Cc1ccc(S(=O)(=O)c2ncccc2[N+](=O)[O-])cc1` here?
A: 6.31 µM (active)

Q: And the Potency [2]?
A: 0.449 µM (active)

Q: For `c1ccc(Cn2c(-c3ccc(OCC(C4CCNCC4)n4c(-c5ccccc5)nc5ccccc54)cc3)nc3ccccc32)cc1` (stereo not drawn), which Potency [1] is on record?
A: inactive

Q: What about the Potency [4] of the same molecule?
A: inactive

Q: What about the Potency [3] of the same molecule?
A: inactive

Q: And the Potency [9]?
A: 23.5 µM (active)

Q: And the Potency [10]?
A: 8.33 µM (active)

Q: What about the Potency [5] of the same molecule?
A: 18.6 µM (active)

Q: What about the Potency [6] of the same molecule?
A: 26.3 µM (active)

Q: And the Potency [8]?
A: 23.5 µM (active)

Q: Which results are given for `COc1ccc(OC)c(-c2nnc3n2N=C(c2ccccc2OC)CS3)c1`?
A: Potency [1]: inactive; Potency [3]: inactive

Q: Which results are given for `c1cncc(CNc2ccnc(-c3ccc4c(c3)OCO4)n2)c1`?
A: Potency [1]: inactive; Potency [3]: inactive

Q: With `COCCNc1nc(C)nc2c1nc(-c1ccccc1)n2CC1CCN(C)CC1` as the molecule, how does the Potency [1] read?
A: inactive

Q: What about the Potency [3] of the same molecule?
A: inactive

Q: With `Cc1csc(CNc2ncnc3ccc(-c4ccco4)cc23)c1` as the molecule, how does the Potency [1] read?
A: inactive

Q: And the Potency [3]?
A: inactive

Q: Which Potency [1] does the source give for `COc1ccc(CCC(=O)NCCc2nc3ccccc3n2CCOc2ccc(C)cc2)cc1` here?
A: inactive

Q: And the Potency [3]?
A: inactive

Q: With `CC(Nc1nc(-c2ccccc2C(F)(F)F)nc2ccccc12)c1ccc(-c2cccc(C(F)(F)F)c2)cc1` (stereo not drawn) as the molecule, how does the Potency [1] read?
A: inactive

Q: And the Potency [3]?
A: inactive

Q: Which Potency [1] does the source give for `CC(C)(C)n1cnc2cc(C(=O)N3CCCCC3)ccc21` here?
A: inactive

Q: And the Potency [3]?
A: inactive

Q: Which results are given for `Cc1ccnc(NC(=O)N2CCN(c3cccc(C(F)(F)F)c3)CC2)c1`?
A: Potency [1]: inactive; Potency [3]: inactive

Q: What does the source list for `Fc1ccccc1N1CCN(c2nc(-c3cccs3)nc3ccccc23)CC1`?
A: Potency [1]: inactive; Potency [3]: inactive

Q: Which results are given for `CCCCNc1nc(C)nc2c1nc(-c1ccccc1)n2CC1CCCN1CC` (stereo not drawn)?
A: Potency [1]: inactive; Potency [3]: inactive

Q: For `N#Cc1nc(Nc2cc(F)cc(F)c2)c2ncn(CCCN3CCCC3)c2n1`, which Potency [1] is on record?
A: inactive

Q: What about the Potency [3] of the same molecule?
A: inactive

Q: Which Potency [1] does the source give for `Cc1cccc(-c2csc3ncnc(Sc4nnnn4C)c23)c1` here?
A: inactive

Q: And the Potency [3]?
A: inactive

Q: With `COc1ccc(NC(=O)CN2C(=O)N/C(=C\c3cccn3-c3ccc(C(=O)NC#N)cc3)C2=O)cc1` as the molecule, how does the Potency [1] read?
A: inactive

Q: And the Potency [3]?
A: inactive

Q: Which Potency [1] does the source give for `Cc1ccc(S(=O)(=O)Nc2cnccc2C(=O)Nc2ccc(-c3nc4ccccc4[nH]3)cc2)cc1` here?
A: inactive

Q: What about the Potency [3] of the same molecule?
A: inactive

Q: Which results are given for `CN(C)CCCNC(=O)c1ccc(-c2cnc3c(O)ccc(C(=O)O)c3c2)cc1`?
A: Potency [1]: inactive; Potency [3]: inactive

Q: Which results are given for `Oc1cccc2c(-c3nn[nH]n3)ccnc12`?
A: Potency [1]: inactive; Potency [3]: inactive

Q: For `O=C(Nc1ccc(-c2ccccc2)cc1)Nc1nnc(-c2ccncc2)s1`, which Potency [1] is on record?
A: inactive

Q: And the Potency [3]?
A: inactive

Q: For `COc1ccc(N2C(=O)c3ccccc3C2=O)cc1`, which Potency [1] is on record?
A: inactive

Q: What about the Potency [3] of the same molecule?
A: inactive

Q: Which results are given for `O=[S+]([O-])(Nc1ccc(C2CCNCC2)cc1)c1ccc(NCc2ccc(Cl)cc2O)cc1`?
A: Potency [1]: inactive; Potency [3]: inactive

Q: Which results are given for `O=C1CCCC2=C1C1(CCCC1)N=C(Nc1nc3cc(-c4ccccc4)ccc3o1)N2`?
A: Potency [1]: inactive; Potency [3]: inactive

Q: For `O=C1NC(=O)/C(=C/c2cccn2-c2ccc(P(=O)(O)O)cc2)N1`, which Potency [1] is on record?
A: inactive

Q: What about the Potency [3] of the same molecule?
A: inactive

Q: Which Potency [1] does the source give for `Nc1ncnc2c1C(c1ccccc1)c1c(ccc3ccccc13)O2` (stereo not drawn) here?
A: inactive

Q: What about the Potency [3] of the same molecule?
A: inactive

Q: With `N#Cc1c(Oc2ccc(F)c(NC(=O)Cc3cccc(C(F)(F)F)c3)c2)ccc2nc(NC(=O)C3CC3)sc12` as the molecule, how does the Potency [1] read?
A: inactive

Q: What about the Potency [3] of the same molecule?
A: inactive

Q: Which Potency [1] does the source give for `Fc1ccc(-c2c(P(=S)(c3ccccc3)c3ccccc3)n3ccccc3[n+]2C/C=C/c2ccccc2)cc1` here?
A: inactive

Q: What about the Potency [3] of the same molecule?
A: inactive

Q: Which Potency [1] does the source give for `C/C=C/C=C/C=C/C(=O)O[C@@H]1C=C2COC(=O)[C@]2(O)[C@@]2(C)CCCC(C)(C)[C@H]12` here?
A: inactive

Q: What about the Potency [3] of the same molecule?
A: inactive

Q: For `CC(C)c1cccc2c(-c3ccccc3)cc(-c3ccc(-c4ccc(C(=O)O)cc4)[nH]3)nc12`, which Potency [1] is on record?
A: inactive

Q: What about the Potency [3] of the same molecule?
A: inactive

Q: For `C=C1C(=O)OC2CC(C)C(CCC(C)O)=CCC12` (stereo not drawn), which Potency [1] is on record?
A: inactive

Q: And the Potency [3]?
A: inactive

Q: What does the source list for `CC(C)(C)c1ccc(NC(=O)c2cccs2)cn1`?
A: Potency [1]: inactive; Potency [3]: inactive

Q: For `O=S(=O)(Nc1ccccc1)c1ccc(O)c2ncccc12`, which Potency [1] is on record?
A: inactive

Q: What about the Potency [3] of the same molecule?
A: inactive

Q: With `COC(=O)C1=CC[C@H](c2ccc(C)cc2)N(S(=O)(=O)c2ccc(C)cc2)[C@@H]1c1ccc(C(C)(C)C)cc1` as the molecule, how does the Potency [1] read?
A: inactive

Q: What about the Potency [3] of the same molecule?
A: inactive

Q: What does the source list for `CCCn1c(C)nc2c(NCCN(C(C)C)C(C)C)nc(C)nc21`?
A: Potency [1]: inactive; Potency [3]: inactive

Q: Which results are given for `COc1ccc(C(F)(F)F)cc1NC(=O)C(OC(=O)CNC(=O)c1ccccc1)c1ccccc1` (stereo not drawn)?
A: Potency [1]: inactive; Potency [3]: inactive

Q: Which results are given for `COc1ccc(C2=Nn3c(nnc3-c3ccccc3C(F)(F)F)SC2)cc1O[C@H]1CCOC1`?
A: Potency [1]: inactive; Potency [3]: inactive

Q: Which Potency [1] does the source give for `COc1ccc(-c2ccc3ncnc(NCCc4cnc[nH]4)c3c2)cc1OC` here?
A: inactive

Q: And the Potency [3]?
A: inactive

Q: For `Cn1c2ccsc2c2ncn(Cc3ccccc3F)c(=O)c21`, which Potency [1] is on record?
A: inactive

Q: And the Potency [3]?
A: inactive

Q: For `COc1ccccc1N1C(=O)c2ccccc2C1=O`, which Potency [1] is on record?
A: inactive

Q: And the Potency [3]?
A: inactive

Q: What does the source list for `Cc1cn([C@H]2C[C@H](N[S+](=O)([O-])c3ccc4c(c3)OCCO4)[C@@H](CO)O2)c(=O)[nH]c1=O`?
A: Potency [1]: inactive; Potency [3]: inactive

Q: Which Potency [1] does the source give for `CCCn1c(-c2ccc(F)cc2)nc2c(NC(C)CCCN(CC)CC)nc(C)nc21` (stereo not drawn) here?
A: inactive

Q: What about the Potency [3] of the same molecule?
A: inactive

Q: For `Cc1cc2c(s1)c1cnn(Cc3ccc(F)c(F)c3F)c(=O)c1n2C`, which Potency [1] is on record?
A: inactive

Q: What about the Potency [3] of the same molecule?
A: inactive

Q: For `COc1ccnc(NC(=S)N2CCN(c3cc(C(F)(F)F)cc(C(F)(F)F)c3)CC2)c1`, which Potency [1] is on record?
A: inactive

Q: And the Potency [3]?
A: inactive

Reference: PubChem BioAssay (NCATS)
